Consider 60 molecules from the antibiotic and cytotoxicity screens of Wong et al. (2023).

Hit rate of the full screen: of about 39,000 compounds, about 3,300 (8.5%) were called active. The entries come from a sample that favours actives as a whole.

The assay has as its system HepG2. Put plainly: cytotoxicity call (relative viability < 0.9). To be noted: 10 µM.
Regarding `COc1ccccc1S(=O)(=O)N[C@H]1CC[C@@H](CCNC(=O)C2CCOCC2)O[C@H]1CO`, the cytotoxicity call is “inactive”.
In the case of `O=C(CCCCCC(=O)N/N=C/[C@H](O)[C@H](O)[C@@H](O)[C@@H](O)CO)NO`, the cytotoxicity call was “inactive”.
With `O=C(C[C@H]1C[C@@H]2c3cc(NC(=O)Nc4ccc(C(F)(F)F)cc4)ccc3O[C@@H]2[C@@H](CO)O1)NC1CCCCC1`, the cytotoxicity call is “inactive”.
As for `O=C(C[C@H]1CC[C@H]2[C@@H](COC[C@H](O)CN2C(=O)Nc2ccc(C(F)(F)F)cc2)O1)NCCc1ccncc1`, the cytotoxicity call was “inactive”.
As to `C[C@@H]1CN([C@H](C)CO)C(=O)c2cc(NC(=O)Cn3cnnn3)ccc2O[C@@H]1CN(C)C(=O)Nc1ccc(F)cc1`, the cytotoxicity call was “inactive”.
For `COCC(=O)N(C)C[C@H]1Oc2cc(C#Cc3ccccc3)ccc2S(=O)(=O)N([C@@H](C)CO)C[C@@H]1C`, the cytotoxicity call is “inactive”.
Turning to `O=C(CC1CC1)NCc1cnc2n1CCNCC2`, the cytotoxicity call is “inactive”.
Take `C[C@H]1CN([C@@H](C)CO)C(=O)c2cc(NS(=O)(=O)c3cn(C)cn3)ccc2O[C@@H]1CN(C)CC1CC1`: the cytotoxicity call was “inactive”.
`C=CC1=C(C(=O)O)N2C(=O)C(NC(=O)C(=NO)c3csc(N)n3)C2SC1` (stereo not given): the cytotoxicity call was “inactive”.
Turning to `CC(C)(C)S(=O)N1Cc2cc(C(=O)Nc3ccc(-c4ccccc4)cc3)nc(-c3cccc(C#CCC4CCCC4)c3)c2[C@@H]1CCO` (stereo not given in full), the cytotoxicity call was “inactive”.
As to `Cc1ccc(S(=O)(=O)Nc2ccc3c(c2)CC(=O)N([C@@H](C)CO)C[C@H](C)[C@@H](CN(C)S(=O)(=O)c2ccccc2)O3)cc1`, the cytotoxicity call is “inactive”.
For `CO[C@H]1CN(C)C(=O)c2cc(NC(=O)Nc3ccccc3)ccc2OC[C@@H](C)N(C(=O)CN(C)C)C[C@@H]1C`, the cytotoxicity call is “inactive”.
As to `CNCC(O)c1ccc(O)c(O)c1.O=C(O)C(O)C(O)C(=O)O` (stereo not given), the cytotoxicity call was “active”.
As for `C[C@H](CO)N1C[C@H](C)[C@@H](CN(C)S(C)(=O)=O)Oc2ccc(NC(=O)Cn3cnnn3)cc2CC1=O`, the cytotoxicity call was “inactive”.
As to `NC(=O)c1ccccc1C(N)=O`, the cytotoxicity call is “inactive”.
The entry for `C[C@@H]1CN([C@@H](C)CO)C(=O)Cc2cc(NC(=O)c3ccncc3)ccc2O[C@@H]1CN(C)Cc1ccncc1` is “inactive”; for `Cc1noc(C)c1S(=O)(=O)Nc1ccc2c(c1)C(=O)N([C@H](C)CO)C[C@H](C)[C@H](CN(C)Cc1ccc3c(c1)OCO3)O2` it is “inactive”; for `COc1ccc(COC[C@@]23Oc4ccccc4[C@@H](NC(=O)N2C(=O)c2ccccc2)[C@H]3CO[Si](C)(C)C(C)(C)C)cc1` it is “inactive”.
Consider `CC(C)NC(=O)[C@@]1(c2ccc([N+](=O)[O-])cc2)CC(=O)N(CC23CC4CC(CC(C4)C2)C3)[C@@H]1c1ccc(CO)cc1I`, for which the cytotoxicity call was “active”.
Take `Cc1ccc(S(=O)(=O)N(C)C[C@@H]2OCCCC[C@H](C)Oc3ccc(NC(=O)NC4CCCCC4)cc3C(=O)N([C@@H](C)CO)C[C@@H]2C)cc1`: the cytotoxicity call was “inactive”.
With `COc1ccc(S(=O)(=O)Nc2ccc3c(c2)CC(=O)N([C@@H](C)CO)C[C@H](C)[C@H](CN(C)Cc2ccc(-c4ccccc4)cc2)O3)cc1`, the cytotoxicity call was “active”.
The entry for `C[C@H]1CCCCO[C@@H](CN(C)Cc2ccc(C(F)(F)F)cc2)[C@@H](C)CN([C@@H](C)CO)C(=O)c2cc(NC(=O)NC3CCCCC3)ccc2O1` is “active”; for `COc1ccc(S(=O)(=O)N(C)C[C@@H]2Oc3cc(C#CC4CCCC4)ccc3S(=O)(=O)N([C@H](C)CO)C[C@H]2C)cc1` it is “inactive”.
Take `C[C@H]1CN([C@@H](C)CO)C(=O)Cc2cc(NC(=O)Nc3ccc(C(F)(F)F)cc3)ccc2O[C@H]1CN(C)S(=O)(=O)c1ccc(Cl)cc1`: the cytotoxicity call was “active”.
As for `C[C@H]1CN([C@@H](C)CO)C(=O)c2cc(NC(=O)Nc3ccc(F)cc3)ccc2O[C@H]1CN(C)CC1CCCCC1`, the entry is “inactive”; as for `C[C@@H]1CN([C@H](C)CO)C(=O)c2cc(NS(=O)(=O)c3cccs3)ccc2O[C@@H]1CN(C)Cc1ccc(-c2ccccc2)cc1`, “active”.
As for `Cc1ccc(S(=O)(=O)Nc2ccc3c(c2)C(=O)N([C@H](C)CO)C[C@H](C)[C@@H](CN(C)C(=O)Nc2ccc(C(F)(F)F)cc2)OCCCC[C@@H](C)O3)cc1`, the entry is “inactive”; as for `COc1ccc(NC(=O)Nc2ccc3c(c2)C(=O)N([C@@H](C)CO)C[C@@H](C)[C@@H](CN(C)C(=O)Nc2ccc(C(F)(F)F)cc2)OCCCC[C@@H](C)O3)cc1`, “inactive”.
On to `O=C(Nc1ncc(SCCN2CCCC2)s1)[C@]1(c2ccc(S(=O)(=O)C3CC3)cc2)C[C@H]1C1CCCCC1`, for which the cytotoxicity call is “active”.
As for `C[C@H](CO)N1C[C@H](C)[C@@H](CN(C)S(=O)(=O)c2ccc(-n3cccn3)cc2)OCc2cn(nn2)CCCC1=O`, the entry is “inactive”; as for `C[C@@H]1CN([C@@H](C)CO)C(=O)c2cc(NC(=O)Nc3ccc(C(F)(F)F)cc3)ccc2O[C@@H](C)CCCCO[C@H]1CN(C)Cc1ccc2c(c1)OCO2`, “active”; as for `CC(C)NC(=O)Nc1ccc2c(c1)C(=O)N([C@H](C)CO)C[C@H](C)[C@H](CN(C)Cc1ccccc1)OCCCC[C@H](C)O2`, “inactive”.
Consider `Cc1noc(C)c1NC(=O)N(C)C[C@H]1OCCCC[C@@H](C)Oc2ccc(NC(=O)Nc3cccc4ccccc34)cc2C(=O)N([C@H](C)CO)C[C@@H]1C`, for which the cytotoxicity call was “inactive”.
`C[C@H]1CCCCO[C@H](CN(C)C(=O)c2ccncc2)[C@@H](C)CN([C@@H](C)CO)C(=O)c2cc(NS(=O)(=O)c3ccc(Cl)cc3)ccc2O1`: the cytotoxicity call is “inactive”.
Turning to `Cn1cnc(CCNC(=O)C[C@@H]2CC[C@H]3[C@@H](COC[C@H](O)CN3C(=O)Nc3ccc(Cl)cc3)O2)c1`, the cytotoxicity call is “inactive”.
As for `CC(C)[Si](C#CCCc1ccccc1)(O[C@H](c1ccccc1)c1cn(Cc2ccccc2)nn1)C(C)C`, the cytotoxicity call is “inactive”.
`C[C@H]1CN([C@@H](C)CO)C(=O)c2cc(NC(=O)Nc3ccc(C(F)(F)F)cc3)ccc2O[C@@H]1CN(C)Cc1ccc2c(c1)OCO2`: the cytotoxicity call is “active”.
Turning to `COc1ccc(NC(=O)Nc2ccc3c(c2)[C@H]2C[C@H](CC(=O)NCC(F)(F)F)O[C@H](CO)[C@H]2O3)cc1`, the cytotoxicity call was “inactive”.
Regarding `COc1ccc(S(=O)(=O)N(C)C[C@@H]2Oc3ccc(N(C)C)cc3C(=O)N([C@@H](C)CO)C[C@H]2C)cc1`, the cytotoxicity call is “active”.
With `COc1ccc(S(=O)(=O)N(C)C[C@H]2OCCCC[C@H](C)Oc3ccc(NC(=O)Nc4ccccc4)cc3C(=O)N([C@@H](C)CO)C[C@@H]2C)cc1`, the cytotoxicity call is “inactive”.
As for `C[C@H](CO)N1C[C@H](C)[C@H](CN(C)C(=O)Nc2ccc(C(F)(F)F)cc2)Oc2ccc(NC(=O)Nc3cccc4ccccc34)cc2CC1=O`, the entry is “inactive”; as for `COc1ccc(S(=O)(=O)Nc2ccc3c(c2)C(=O)N([C@H](C)CO)C[C@@H](C)[C@H](CN(C)C(=O)Nc2ccc(F)cc2)OCCCC[C@H](C)O3)cc1`, “inactive”; as for `COc1ccc(C(=O)Nc2ccc(CN3C(=O)[C@@]4(O[C@@H](CC(=O)N5Cc6ccccc6C[C@H]5CO)[C@H]([Si](C)(C)c5ccc(OC)cc5)[C@H]4C)c4ccccc43)cc2)cc1`, “inactive”.
For `C[C@H]1CN([C@@H](C)CO)C(=O)c2cc(NC(=O)Nc3ccc(C(F)(F)F)cc3)ccc2O[C@H]1CN(C)Cc1ccc(C(F)(F)F)cc1`, the cytotoxicity call is “inactive”.
Consider `C[C@H]1CCCCO[C@@H](CN(C)Cc2ccc3c(c2)OCO3)[C@@H](C)CN([C@@H](C)CO)C(=O)c2cc(NC(=O)Nc3ccccc3)ccc2O1`, for which the cytotoxicity call is “active”.
`O=C(NCc1nc2ccccc2[nH]1)C1=C[C@@H](c2ccc(Br)cc2)C[C@@H](OCc2ccc(CO)cc2)O1`: the cytotoxicity call was “active”.
For `CC(C)NC(=O)Nc1ccc2c(c1)CC(=O)N([C@@H](C)CO)C[C@@H](C)[C@H](CN(C)Cc1ccc(Oc3ccccc3)cc1)O2`, the cytotoxicity call was “inactive”.
With `C[C@H](CO)N1C[C@H](C)[C@@H](CN(C)C(=O)Cc2ccccc2)OCCCC[C@H](C)Oc2ccc(NC(=O)Nc3ccc(F)cc3)cc2C1=O`, the cytotoxicity call is “inactive”.
Regarding `C[C@@H]1CCCCO[C@H](CN(C)C)[C@@H](C)CN([C@H](C)CO)C(=O)c2cc(NC(=O)Nc3cccc4ccccc34)ccc2O1`, the cytotoxicity call was “inactive”.
For `C[C@H]1CN([C@@H](C)CO)C(=O)Cc2cc(NC(=O)CCCN(C)C)ccc2O[C@@H]1CN(C)C(=O)NC1CCCCC1`, the cytotoxicity call is “inactive”.
Regarding `COCC#Cc1ccc([C@@H]2[C@@H](CO)N3C(=O)CN(C(=O)CN4CCOCC4)C[C@H]23)cc1`, the cytotoxicity call was “inactive”.
`C[C@H]1CN([C@@H](C)CO)C(=O)Cc2cc(NC(=O)NC3CCCCC3)ccc2O[C@H]1CN(C)Cc1ccc(Oc2ccccc2)cc1`: the cytotoxicity call was “active”.
Regarding `Cc1ccc(S(=O)(=O)Nc2ccc3c(c2)CC(=O)N([C@@H](C)CO)C[C@@H](C)[C@H](CN(C)S(=O)(=O)c2ccc(F)cc2)O3)cc1`, the cytotoxicity call is “inactive”.
In the case of `C[C@@H]1CCCCO[C@@H](CN(C)Cc2ccc(C(F)(F)F)cc2)[C@H](C)CN([C@H](C)CO)C(=O)c2cc(NC(=O)c3ccccc3)ccc2O1`, the cytotoxicity call is “inactive”.
Turning to `COc1ccc(CN(C)C[C@H]2Oc3ccc(NC(=O)Nc4ccc(C(F)(F)F)cc4)cc3CC(=O)N([C@@H](C)CO)C[C@@H]2C)cc1`, the cytotoxicity call is “active”.
For `Cc1noc(C)c1NC(=O)N[C@@H]1CC[C@H](CC(=O)NCCCN(C)C)O[C@H]1CO`, the cytotoxicity call was “inactive”.
As for `Cn1cnc(S(=O)(=O)N2C[C@H](O)COC[C@@H]3O[C@H](CC(=O)NC4Cc5ccccc5C4)CC[C@H]32)c1`, the entry is “inactive”; as for `COc1ccc(S(=O)(=O)Nc2cccc3c2O[C@H](CN(C)S(=O)(=O)c2ccc(C)cc2)[C@H](C)CN([C@@H](C)CO)C3=O)cc1`, “inactive”.
As to `CN(C)c1nc(N)nc(CSc2nnnn2C)n1`, the cytotoxicity call was “inactive”.
As for `COc1ccc(NC(=O)Nc2ccc3c(c2)CC(=O)N([C@@H](C)CO)C[C@@H](C)[C@H](CN(C)S(=O)(=O)c2cn(C)cn2)O3)cc1`, the entry is “inactive”.
